According to PubChem BioAssay AID922 (National Center for Advancing Translational Sciences (NCATS), 2007):
Results filed as inconclusive are left out. Active and inactive are the calls of the source. The call rests on the fitted dose curve; in most records, active means well fitted inhibition curve with a large enough effect in the signal ratio, with a control signal flat; inconclusive means small, poorly fitted or top-dose-only effect, or effect the other way; inactive means flat fitted curve, though single readings scatter; the % refers to the signal ratio.

test: Confirmation Concentration-Response Assay for Identification of Small Molecule Antagonists of Stat Signaling Pathway; settings: SIE-bla cells, IL-6 stimulated, beta-lactamase ratio, 5 h; series mostly up to 38.3 µM; activity change, negative = inhibition: at the top concentration
Source text: NIH Molecular Libraries Screening Centers Network [MLSCN] NIH Chemical Genomics Center [NCGC] MLSCN Grant: None NCGC Assay Overview: This assay is a retest of actives identified from the Stat signaling pathway assay (PubChem AID 446). The Stat assay is cell-based and measures Interleukin 6 (IL-6) mediated modulation of a beta-lactamase reporter gene controlled by a STAT inducible element (SIE-bla cells, Invitrogen). IL-6 is a cytokine that signals via the JAK/STAT pathway and is implicated in cancer and inflammation. SIE-bla cells are induced by IL-6 at 40 pM EC50 and inhibited by the pan JAK inhibitor, 2-(1,1-Dimethylethyl)-9-fluoro-3,6-dihydro-7H-benz[h]-imidaz[4,5-f]isoquinolin-7-one, at approximately 10 nM IC50. Plated cells were incubated overnight and on the following day, stimulated with 40 pM IL-6 for 5 hrs. The assay was stimulated with an EC50 of IL-6 to retest inhibitors of STAT signaling.
NCGC Assay Protocol Summary: Cells were trypsinized, washed in assay medium (AM, OPTI MEM with 0.5% fetal bovine serum, 0.1 mM nonessential amino acids, 1 mM sodium pyruvate, 10mM HEPES pH 7.3, 100U/ml penicillin, and 100 ug/ml streptomycin) and suspended at […] in AM. Approximately 2500 cells in 5 uL/well was dispensed into 1536-well plates and the cells were incubated overnight at 37 C. 23 nL of compound were delivered by a pin tool and 1 uL of IL-6 (40 pM final concentration in AM) was added. After plates were incubated at 37 C for 5 hrs, 1uL of detector mix (LiveBLAzerTM, Invitrogen) was added, the plates incubated at room temperature for 2.5 hrs, and fluorescence intensity at 460 and 530 nm emissions was measured at 405 nm excitation by an Envision (Perkin Elmer).

SMILES	Potency	activity change, negative = inhibition
NS(=O)(=O)c1ccc(N=Nc2cc3ccccc3c(C(=O)O)c2O)cc1	6.31 µM (active)	–
O=C(Nc1ccc(N2CCN(C(=O)c3ccccc3)CC2)c(Cl)c1)c1ccc(Br)o1	10 µM (active)	–
CSc1ncnc2c1ncn2CC(=O)[C@H]1CC[C@H]2[C@H]3CCC4=CC(=O)CC[C@@]4(C)[C@@H]3CC[C@@]12C	2.51 µM (active)	–
CCCCSc1nc(N)c(C#N)c(-c2cccs2)c1C#N	15.8 µM (active)	–
C=C1C(=O)O[C@@H]2[C@H]3O[C@]3(C)CCC=C(C)CC[C@@H]12	7.94 µM (active)	–
O=C(O)CCc1c2ccc(=O)c(O)c-2oc2c(O)c(O)ccc12	10 µM (active)	–
COc1ccc(C[C@@H]2C(=O)N[C@H](C)C(=O)N(C)[C@@H]3Cc4ccc(cc4)Oc4cc(ccc4O)C[C@H](C(=O)N[C@@H](C)C(=O)N[C@H](C)C(=O)N2C)N(C)C3=O)cc1	0.199 µM (active)	–
OCc1ccncc1.OCc1ccncc1.[Cl][Pt]([Cl])([Cl])[Cl]	10 µM (active)	–
OC[C@@H]1CCC[C@H](n2cnc3c(=S)nc[nH]c32)O1	–	3.19% (inactive)
Cn1c(NCc2ccccc2)nc2c1c(=O)n(Cc1ccc(Br)cc1)c(=O)n2C	15.8 µM (active)	–
O=C(O)c1c(Br)c(Br)c(Br)c(Br)c1C1c2ccc(O)cc2Oc2cc(O)ccc21	7.94 µM (active)	–
O=C1C(SCCO)=C(SCCO)C(=O)c2ccccc21	6.31 µM (active)	–
CCOC(=O)c1[nH]c2cc3c(cc2c1NC(=O)CN1CCc2ccccc2C1)OCO3	15.8 µM (active)	–
COc1cccc2c1[C@H](CO)N1[C@H](C#N)[C@@H]3C[C@H](C(=O)O)[C@@H]([C@@H]1C2)N3C	10 µM (active)	–
C=C1C(=O)O[C@@H]2[C@@H]1CC/C(C)=C\CC[C@@]1(C)O[C@H]21	25.1 µM (active)	–
NCCSc1nc2ccccc2s1	7.94 µM (active)	–
CC1CCN(CC[S-])CC1.O.O.[Cl][Pt]	25.1 µM (active)	–
CN(C)S(=O)(=O)c1ccc2c(c1)/C(=C/c1cc3c([nH]1)CCCC3)C(=O)N2	2.51 µM (active)	–
CCN(CC)CCNC(=O)c1cc(S(C)(=O)=O)ccc1OC	–	34.7% (inactive)
ClC(=Nc1cccc2ccccc12)N(c1ccccc1)c1ccccc1	–	14.2% (inactive)
COc1cc(/C=C\C(=O)N2CCCCC2=O)cc(OC)c1OC	12.6 µM (active)	–
CCC(=O)Nc1nc(C)c(Oc2ccccc2)c(=O)[nH]1	–	7.98% (inactive)
O=C1Nc2ccc(I)cc2/C1=C/c1cc(Br)c(O)c(Br)c1	12.6 µM (active)	–
